The text below walks through data of PubChem BioAssay (NCATS).

Test [1] in a line: qHTS profiling of the MIPE4 collection as inhibitors of Plasmodium falciparum (3D7) proliferation (AID 743344).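 Further: scaled between DMSO vehicle wells and 0.29 µM artemisinin as full inhibition.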 The settings on record: P. falciparum 3D7 in erythrocytes, SYBR Green DNA fluorescence, 72 h; at 28.5 µM unless noted. In a few lines: (§1)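 Parasite DNA was quantified by SYBR Green I fluorescence (ex 485, em 535 nm) after overnight lysis in saponin/Triton buffer at room temperature. Cultures at 0.3% parasitemia and 2.5% hematocrit were first exposed to compound for 72 h at 37 C; signals were normalised to artemisinin (0.29 uM) and vehicle wells.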

Test [2] is described as follows: qHTS profiling of the MIPE4 collection as inhibitors of Plasmodium falciparum (DD2) proliferation (AID 743345). The settings on record: P. falciparum Dd2 in erythrocytes, SYBR Green DNA, 72 h; at 28.5 µM unless noted. A digest of the protocol:
as §1
For orientation: qHTS replaces the single test concentration by a dilution series.

The nature of test [3]: qHTS profiling of the MIPE4 collection as inhibitors of Plasmodium falciparum (DD2) proliferation (Rep 2) (AID 743346). The settings on record: P. falciparum Dd2 in erythrocytes, SYBR Green DNA, 72 h; at 28.5 µM unless noted. In a few lines:
as §1

The nature of test [4]: qHTS profiling of the MIPE4 collection as inhibitors of Plasmodium falciparum (HB3) proliferation (AID 743347).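 Further: plate controls were DMSO vehicle wells for no effect and artemisinin wells for full effect.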 The settings on record: P. falciparum HB3 in erythrocytes, SYBR Green DNA, 72 h; at 28.5 µM unless noted. In a few lines:
as §1

The nature of test [5]: High-throughput drug toxicity screening in the BPDCN cell line Gen2.2 (AID 1224824).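 Further: cells exposed to compounds for 48 h before reading.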 The settings on record: Gen2.2 BPDCN cells; at 45.8 µM (top of the series) unless noted. A digest of the protocol:
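CellTiter-Glo luminescence read after 48 h compound exposure at 37 C defines viability; percent activity set with DMSO as 100% and bortezomib (9.2 uM final) as 0%. 500 exponentially growing cells per well, RPMI plus 10% FBS.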

Test [6] can be described thus: High-throughput drug toxicity screening in the BPDCN cell line Cal-1 (AID 1224825). The settings on record: Cal-1 BPDCN cell viability, qHTS; at 45.8 µM (top of the series) unless noted. A digest of the protocol: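 Percent activity derived from CellTiter-Glo luminescence, scaling DMSO to 100% and 9.2 uM final bortezomib to 0%. BPDCN Cal-1 cells (500/well, RPMI plus 10% FBS) incubated with compounds 48 hours at 37C before reading.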

The nature of test [7]: qHTS assay for measurement of the activity of small molecule inhibitors on Zika virus induced Caspase-3 activity in human iPSC derived neural progenitor cells (hNPCs) (AID 1224857; active means well fitted curve in the direction sought with a large enough effect; an effect the other way counts as inactive or inconclusive; further: % of control where 0% means no effect; nearly all actives have a fitted effect of over 65% in size). In a few lines: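 Values are percent inhibition of virus-induced caspase-3/7 signal, scaled between uninfected cells and ZIKV-infected cells. Infection used 2 FFU/cell for 6 h after 1 h compound exposure.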

Test [8] in a line: qHTS assay for measurement of the activity of small molecule inhibitors on Zika virus induced Caspase-3 activity in human astrocytoma cells (AID 1224859; active means well fitted curve in the direction sought with a large enough effect; an effect the other way counts as inactive or inconclusive;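 further: plate controls were ZIKV-infected untreated cells for no effect and uninfected cells for full effect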). In a few lines:
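Compound added 1 h pre-infection; ZIKV 2 FFU/cell on SNB-19 cells, 6 h, 37 C/5% CO2. Caspase-Glo 3/7 luminescence; values as % inhibition of ZIKV-induced caspase activity.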

The nature of test [9]: qHTS Screen of the MIPE 4.0 Collection Against Ewings Sarcoma (RDES) (AID 1259252; active means well fitted curve in the direction sought with a large enough effect; an effect the other way counts as inactive or inconclusive; further: nearly all actives have a fitted effect of over 35% in size; further: potency means the concentration at half of the fitted maximal effect). A digest of the protocol: (§2)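 Cells plated in serum-containing RPMI (5% FBS) and treated with compound dilutions for 48 h. Readout luminescent viability; normalization relied on vehicle (no inhibition) and media-only columns (full inhibition).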
Test [10] is described as follows: qHTS Screen of the MIPE 4.0 Collection Against Ewings Sarcoma (TC71) (AID 1259253; active means well fitted curve in the direction sought with a large enough effect; an effect the other way counts as inactive or inconclusive; further: nearly all actives have a fitted effect of over 40% in size; further: potency means the concentration at half of the fitted maximal effect). A digest of the protocol:
as §2

A short description of test [11]: qHTS Screen of the MIPE 4.0 Collection Against Ewings Sarcoma (EW8) (AID 1259255; active means well fitted curve in the direction sought with a large enough effect; an effect the other way counts as inactive or inconclusive;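 further: 100% = DMSO-treated cells and 0% = medium-only wells without cells; nearly all actives have a fitted effect of over 35% in size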). In a few lines:
as §2

Test [12] can be described thus: qHTS Screen of the MIPE 4.0 Collection Against Ewings Sarcoma (TC32) (AID 1259256; active means well fitted curve in the direction sought with a large enough effect; an effect the other way counts as inactive or inconclusive; further: nearly all actives have a fitted effect of over 45% in size; further: potency means the concentration at half of the fitted maximal effect). A digest of the protocol:
as §2

Test [13] in a line: qHTS assay to identify small molecule inhibitors of chordoma cells - UCH-1 (AID 1259355; active means well fitted curve in the direction sought with a large enough effect; an effect the other way counts as inactive or inconclusive; further: on the % scale 0 is the no-effect control and ±100 the full control effect; nearly all actives have a fitted effect of over 55% in size). A digest of the protocol:
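800 cells/well, overnight attach; compounds pinned at 15 concs, then auranofin/camptothecin/doxorubicin/rubitecan/topotecan combo added; 48hr 37 C, 5% CO2; CellTiter-Glo, 30min RT, luminescence.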

Records with an inconclusive call do not appear. Calls of active or inactive are those of the source. Unless noted, how the calls were made is not given here.

In [1], `CCNC(=O)[C@H]1O[C@@H](n2cnc3c(N)nc(NCCc4ccc(CCC(=O)O)cc4)nc32)[C@H](O)[C@H]1O` displayed a parasite growth, % of DMSO control of 93.9%. Moreover, in [2], the parasite growth remaining, % of DMSO control (lower = more inhibition) is 110%. The parasite growth, % of control (lower = inhibition) in test [3] was found to be 116%. This molecule also gave a growth, % of control in test [4] of 99.8%. Moreover, in test [5], the cell viability, % of control (lower = more cytotoxic) was 96.2%. The viability (% of control) in [6] was 129%. Besides, the Potency entry in test [7], in test [8], in [9] and in test [10] was “inactive” each time.

Consider `COc1ccc(-c2oc3c(CC=C(C)C)c(O)cc(O)c3c(=O)c2O)cc1`, for which the parasite growth, % of DMSO control in test [1] was 4.59%. The parasite growth remaining, % of DMSO control (lower = more inhibition) in [2] is 9.79%. Also, the parasite growth, % of control (lower = inhibition) in test [3] came to 11.9%. The growth, % of control in [4] came out at 4.42%. Further, the cell viability, % of control (lower = more cytotoxic) in [5] was 188%. In addition, the viability (% of control) in test [6] was 45.1%. The Potency result in [7] and in test [8] was “inactive” throughout. Moreover, the Potency in test [9] was 14.8 µM (active); in test [10], 18.7 µM (active).

`CCCCN(CCCC)CC(O)c1cc(Cl)cc2c1-c1ccc(Cl)cc1C2=Cc1ccc(Cl)cc1` (stereo not given): the parasite growth, % of DMSO control in test [1] stood at 8.66%. The parasite growth remaining, % of DMSO control (lower = more inhibition) in test [2] came out at 7.19%. Besides, in test [3], the parasite growth, % of control (lower = inhibition) was 11.5%. Besides, the growth, % of control in test [4] was determined as 11.8%. Also, the cell viability, % of control (lower = more cytotoxic) in test [5] was determined as 27%. Moreover, the viability (% of control) in test [6] is 63%. Further, the Potency result in test [7], in [8], in [9] and in test [11] was “inactive” each time.

As for `Cc1cn([C@@H]2C[C@@H](O)[C@H](CO)O2)c(=O)[nH]c1=O`, the cell viability, % of control (lower = more cytotoxic) in [5] was determined as 159%. Also, the viability (% of control) in test [6] stood at 69.5%. The Potency result in test [7], in [8], in [9], in test [11] and in [12] was “inactive” each time.

Consider `COC1CCC(C(=O)c2ccc3nc4c(cc3c2)CCCO4)CC1` (stereo not given), for which the parasite growth, % of DMSO control in test [1] is 21.8%. The parasite growth remaining, % of DMSO control (lower = more inhibition) in [2] stood at 31.2%. The parasite growth, % of control (lower = inhibition) in [3] turned out to be 15.9%. The growth, % of control in test [4] was 11.8%. For the same molecule, in test [5], the cell viability, % of control (lower = more cytotoxic) stood at 98%. Further, the viability (% of control) in test [6] was 85.9%. Besides, the Potency result in test [7] and in test [8] was “inactive” throughout. Moreover, the Potency in test [9] is 13.2 µM (active); in test [10], 16.6 µM (active).

Molecule `CC[C@H](C)C(=O)O[C@H]1C[C@H](O)C=C2C=C[C@H](C)[C@H](CC[C@@H](O)C[C@@H](O)CC(=O)O)[C@H]21` yielded a parasite growth, % of DMSO control in [1] of 96%. Moreover, the parasite growth remaining, % of DMSO control (lower = more inhibition) in test [2] turned out to be 105%. Besides, the parasite growth, % of control (lower = inhibition) in test [3] was 162%. Besides, in test [4], the growth, % of control stood at 101%. The cell viability, % of control (lower = more cytotoxic) in test [5] is 113%. Also, the viability (% of control) in test [6] came out at 113%. Also, the Potency entry in test [7], in test [8], in test [9] and in test [11] was “inactive” in each case. Besides, in [12], the Potency was 20.9 µM (active). In addition, the molecule was classed as inactive in test [13].

In test [1], `C#C[C@]1(O)CC[C@H]2[C@H]3CCc4cc(OC)ccc4[C@H]3CC[C@@]21C` had a parasite growth, % of DMSO control of 76.5%. For the same molecule, in test [2], the parasite growth remaining, % of DMSO control (lower = more inhibition) was found to be 98.2%. Also, in [3], the parasite growth, % of control (lower = inhibition) amounted to 90.2%. The same molecule registered a growth, % of control in test [4] of 87.7%. Besides, the cell viability, % of control (lower = more cytotoxic) in [5] is 211%. For the same molecule, the viability (% of control) in test [6] worked out at 98%. For the same molecule, the Potency entry in test [7] and in test [8] was “inactive” each time. Further, the Potency in test [9] was 20.9 µM (active); in [10], 29.6 µM (active).

`CC1=C(C(=O)Nc2cc3cn[nH]c3cc2F)C(c2ccc(C(F)(F)F)cc2)CC(=O)N1` (stereo not given) had a parasite growth, % of DMSO control in [1] of 5.13%. Besides, the parasite growth remaining, % of DMSO control (lower = more inhibition) in test [2] stood at 8.5%. Further, the parasite growth, % of control (lower = inhibition) in [3] amounted to 7.16%. Moreover, the growth, % of control in [4] turned out to be 5.72%. Besides, the cell viability, % of control (lower = more cytotoxic) in test [5] stood at 88.7%. Moreover, the viability (% of control) in test [6] was found to be 58%. Moreover, the Potency result in test [7], in [8], in test [11] and in [12] was “inactive” each time. Also, the Potency in test [9] was 1.48 µM (active).
